# Paper PMC4552634, “A New Set of Chemical Starting Points with Plasmodium falciparum Transmission-Blocking Potential for Antimalarial Drug Discovery” (PLoS ONE, 2015)
# Where two headings read alike, the source gives them in different places. The whole screen tested about 13,000 compounds, of which about 3,200 (25%) showed an effect of 50% or more. Some of the results follow.
# Test system: P. falciparum stage V gametocytes
# Parameters: BacTiter-Glo ATP luminescence viability of purified stage V gametocytes in 384-well plates, per cent inhibition versus DMSO
# Settings: 48 h, 5 µM, inhibitor
SMILES,% Inhibition [%],% Inhibition (% Inhibition) [%]
O=c1cc(NCCCNCc2cc(C(F)(F)F)ccc2Cl)[nH]c2ccccc12 [TCMDC-139422],4.715,
COc1ccc(NS(=O)(=O)c2ccc(C(=O)Nc3ccc(OC(F)(F)F)cc3)cc2)cc1N1CCN(CC2CC2)CC1 [TCMDC-136298],-1.186,
O=C(NC1CC1)c1ccc(N2CCOc3ccc(Cl)cc32)s1 [TCMDC-125270],3.185,
O=C(NCCN1CCOCC1)c1ccc(O)c(-c2cccc(C(F)(F)F)c2)c1 [TCMDC-140162],21.52,
COc1ccc2nccc([C@@H](O)CN3CCC(NCc4nc5cc(F)c(F)cc5[nH]4)CC3)c2c1 [TCMDC-140665],66.97,
OC(CNc1ccnc(Nc2ccccc2)n1)c1ccc(C(F)(F)F)cc1 (stereo not drawn) [TCMDC-136598],-1.002,
COc1nc2c(CCN3CC[C@H](NCc4cc(C#N)c5c(c4)OCCO5)[C@H](O)C3)ccnc2cc1F [TCMDC-135968],5.29,
Cn1nccc1C(=O)NCCNCc1ccc(-c2ccc(-c3nc4cc(C(F)(F)F)ccc4[nH]3)cc2)cc1.O=C(O)C(F)(F)F [TCMDC-133013],-32.96,
O=C(NCCc1ccccc1)N(Cc1ccccc1-c1cccc(CNCc2ccc3c(c2)OCO3)c1)C1CCN(Cc2ccccc2)CC1 [TCMDC-140614],15.63,
COc1ccc2nc(-c3cc(-c4ccc(NC(C)=O)cc4)cnc3N)[nH]c2c1 [TCMDC-135365],-4.081,
O=C(NCc1cc2c(cc1Cl)OCO2)c1ccc(CNC2CCN(Cc3ccccc3)CC2)cc1 [TCMDC-140786],7.44,
CCN(CC)CCCN(C(=O)Nc1c(Cl)cncc1Cl)c1nc(-c2ccc(F)cc2)cs1 [TCMDC-136666],-35.52,
O=C(O)C(F)(F)F.O=C1CCCN1CCCNCc1cccc(-c2ccc(-c3nc4ccccc4[nH]3)s2)c1 [TCMDC-132749],78.47,
Cc1ccc(C2CCN(CCCCNC(=O)c3ccc(NC(=O)c4ccc(Cl)cc4)cc3)CC2)c(OCC2CC2)c1 [TCMDC-138541],76.06,
O=C(Cc1ccc(Cl)cc1)Nc1cc(Cl)ccc1Cn1cnc(N2CCNCC2)cc1=O [TCMDC-134317],-8.964,
O=C(O)C(F)(F)F.c1cc(-c2ccc(CNCCCN3CCOCC3)cc2)cc(-c2nc3ccccc3[nH]2)c1 [TCMDC-132548],54.17,
COc1ccc(CNC2CCN(C)CC2)cc1-c1ccc(S(=O)(=O)NC2CCC2)cc1 [TCMDC-132245],84.43,
COc1ccc2nccc(N3CCC(NCc4ccc5c(n4)NC(=O)CS5)CC3)c2n1 [TCMDC-134652],3.663,
COc1cc(CC2c3cc(O)c(Cl)cc3CCN2C)c(OC)cc1C (stereo not drawn) [TCMDC-137434],71.2,
O=C(C1CCN(C(c2ccccc2)c2ccc(Cl)c(Cl)c2)CC1)N1CC=CC1 (stereo not drawn) [TCMDC-135516],-15.6,
CCCCCN1CCCN(Cc2cccc(NC(=O)c3cc4ccccc4s3)c2)CC1 [TCMDC-141872],97.12,
CC(Cc1ccc(Oc2ccc(Cl)cc2)cc1)NCC(O)c1cccc(Cl)c1 (stereo not drawn) [TCMDC-131511],4.056,
Cc1cccc(-n2nc(C)c3c2NC(=O)CC3C(=O)c2ccc(Cl)s2)c1 (stereo not drawn) [TCMDC-124735],9.48,

SMILES,% Inhibition [%],% Inhibition (% Inhibition) [%]
Cc1cc(N2CCCC2)nc(Nc2ccc(NC(=O)C(C)C)cc2)n1 [TCMDC-124970],-2.67,
CCN(CC)Cc1ccc2c(=O)cc(CCc3cccc(F)c3F)n(CC(=O)N(Cc3ccc(-c4ccc(C(F)(F)F)cc4)cc3)C(C)C)c2c1 [TCMDC-141567],74.8,
Cc1cc(Cl)ccc1NC(=O)Nc1ccc2nccc(N3CCN(C)CC3)c2c1 [TCMDC-139357],8.372,
Cc1ccc(C)c(NC(=O)NC2CCN(c3ccnc(Nc4ccc(F)cc4)n3)C2)c1 (stereo not drawn) [TCMDC-133601],-9.129,
CN(C)C(=O)CN1CCN(c2ncnc(N3CCc4c([nH]c5ccccc45)[C@@H]3c3ccc4c(c3)CCO4)n2)CC1 [TCMDC-138571],5.552,
CCOC(=O)c1cncc(/C=C/c2cc(C)cnc2N)c1 [TCMDC-134321],18.35,
Cc1ccc(Cl)cc1N1CCN(CCCNC(=O)C2CCN(c3nc4ccccc4[nH]3)CC2)CC1 [TCMDC-124405],57.08,
CCCC(=O)NC(c1ccc(C(C)C)cc1)c1ccc2cccnc2c1O (stereo not drawn) [TCMDC-123884],62.61,
O=C(Cc1cn(-c2ccccc2)nc1-c1ccc(Cl)cc1)Nc1nccs1 [TCMDC-124872],-9.075,
COc1ccc(NC(=O)NC2CCN(c3ccnc4ccccc34)C2)cc1 (stereo not drawn) [TCMDC-133575],3.669,
CC(O)C1CCCCN1C(=O)c1ccc(-c2cccc(-c3nc4cc(F)ccc4[nH]3)c2)cc1 (stereo not drawn) [TCMDC-132333],18.43,
CC(C)(C)c1ccc(NC(=O)c2ccc(CN3CCCN(Cc4cccc(Cl)c4)CC3)cc2)cc1 [TCMDC-136432],-29.42,
CCC1CN2CCc3c([nH]c4ccccc34)[C@@H]2C[C@@H]1CC1NCCc2cc(OC)c(OC)cc21 (stereo partly drawn) [TCMDC-142008],,-47.66
COc1ccc(-c2ccc(NC(=O)c3ccc(Cl)cc3)cc2)cc1CN(C)CCO [TCMDC-132513],86.93,
Nc1nc(N)c2c(ccc3c2ccn3Cc2cccc3ccccc23)n1 [TCMDC-137996],88.02,
CCCc1cc(Cc2cnc(N)nc2N)cc(OC)c1OC [TCMDC-137647],0.312,
Cn1cc(CN2CCCC(COC(c3ccccc3)c3ccccc3)C2)cn1 (stereo not drawn) [TCMDC-136042],17.19,
C[C@@H](COc1ccc(-c2ccccc2)cc1)CON1C(N)=NC(N)=NC1(C)C [TCMDC-124029],25.59,
COc1cc(Cc2cnc(N)nc2N)ccc1OCc1ccc(NC(C)=O)cc1 [TCMDC-138675],89.66,
CCOC(=O)c1[nH]c(-c2ccccc2)nc1-n1nc(C)cc1C [TCMDC-131622],-5.185,
O=C(Cc1cc(=O)oc2cc(O)ccc12)N1CCC(CN2CCC(c3c[nH]c4ccccc34)CC2)CC1 [TCMDC-139881],9.393,
NC1=NC(c2ccccc2)(c2ccccc2)C(=O)N1C1CCCCC1 [TCMDC-136761],-44.85,
c1ccc(CCNCc2cccc(-c3ccc(CNc4ccc5ncccc5c4)cc3)c2)cc1 [TCMDC-140724],87.5,

SMILES,% Inhibition [%],% Inhibition (% Inhibition) [%]
O=C(CCC(=O)c1ccc2c3c(cccc13)CC2)NC1CCC(CN2CCC(c3c[nH]c4ccccc34)CC2)CC1 (stereo not drawn) [TCMDC-139897],7.494,
NS(=O)(=O)c1cccc(Nc2nccc(-c3c(-c4cccc(NC(=O)c5c(F)cccc5F)c4)nn4ccccc34)n2)c1 [TCMDC-135780],-65.73,
Oc1ccc(-c2cncc(NCc3ccc(F)c(F)c3)c2)cc1 [TCMDC-136668],23.22,
COc1ccc(Cn2c(Nc3cccc(C(F)(F)F)c3)nc3cc(C(=O)NC4CC4)cnc32)cc1Cl [TCMDC-138554],-4.933,
O=C(CNc1ccncc1)c1c[nH]c2ccccc12 [TCMDC-124024],4.031,
CCCNC(=O)c1ccc(N2CCC(c3ccccc3C)CC2)nc1 [TCMDC-134583],17.76,
O=C(NCCCCN1CCN(c2cccc3ccccc23)CC1)c1ccc(NC(=O)c2ccc(Cl)cc2)cc1 [TCMDC-138514],-0.4742,
Cc1ccc(Nc2nc(N/N=C/c3ccccc3[N+](=O)[O-])nc(Nc3ccc([N+](=O)[O-])cc3)n2)cc1C [TCMDC-124207],32.01,
Nc1nc2c(ncn2COC2COP(=O)(O)OC2)c(=O)[nH]1 (stereo not drawn) [TCMDC-138021],10.06,
CN1CCN(CCCN(Cc2cccc(-c3ccc(CNCc4ccc5c(c4)OCO5)cc3)c2)C(=O)Nc2ccccc2)CC1 [TCMDC-140596],57.54,
CCc1cn2c3c(cc(C(=O)N[C@@H](Cc4ccccc4)[C@H](O)CNCc4cccc(C)c4)cc13)N(C)S(=O)(=O)CC2 [TCMDC-135923],15.33,
Nc1cccc(CNCc2cccc(-c3cccc(-c4nc5ccc(F)cc5[nH]4)c3)c2)c1 [TCMDC-132941],-20.24,
CCOc1cc(C(=O)N[C@@H](Cc2ccccc2)[C@H](O)CNCc2cc(OC)cc(OC)c2)cc(N2CCCC2=O)c1 [TCMDC-134571],-29.57,
Cc1nc(-c2ccc(-c3ccc(NC(=O)Nc4ccc(I)c(OCCN(C)C)c4)cc3)c(C)c2)no1 [TCMDC-139107],-54.47,
CCNc1cc(C(=O)N[C@@H](Cc2ccc(F)c(F)c2)[C@H](O)CNCc2cccc(OC)c2)cc(N2CCCCS2(=O)=O)c1 [TCMDC-135059],-18.05,
O=C(Nc1cccc(C(F)(F)F)c1)c1cccc(S(=O)(=O)NC2CCN(CC3CCCCC3)C2)c1 (stereo not drawn) [TCMDC-132487],9.75,
Cc1cccc(CN2CCC(CNC(=O)c3cc4c(-c5ccccc5F)nn(C)c4s3)CC2)c1 [TCMDC-124566],59.21,
Cc1ccc(F)c(OCC2CCN(c3ncc(C(=O)NC4CC4)cc3Cl)CC2)c1 [TCMDC-134038],21.14,
CC(Oc1ccc(C(=O)c2ccc(F)cc2)cc1)C(=O)N1CCc2ccccc21 (stereo not drawn) [TCMDC-123555],10.82,
CCc1cn2c3c(cc(C(=O)N[C@@H](Cc4cccc(F)c4)[C@H](O)CNC4CCCCC4)cc13)N(C)S(=O)(=O)CC2 [TCMDC-135659],47.1,
Cn1cnc(CCNC(=O)c2cccc(-c3cccc(-c4nc5cc(C(F)(F)F)ccc5[nH]4)c3)c2)c1 [TCMDC-132496],22.81,
CN1CCCC1CCNCc1ccc(-c2ccc(CNCCc3ccccc3)cn2)cc1 (stereo not drawn) [TCMDC-141617],85.17,
Cc1c(NC(=O)COc2ccc(Cl)cc2C(=O)c2cc(F)cc(C(F)(F)F)c2)ccc2ncsc12 [TCMDC-138907],4.382,
